Cruzain inh Det: qHTS Assay for Promiscuous and Specific Inhibitors of Cruzain (with detergent); Potency, µM, for inactives: max response, negative = inhibition, hits mostly inhibitors; purified cruzain, Z-FR-AMC fluorescence, 0.01% Triton; Cruzipain (Trypanosoma cruzi), P25779; 0.43% of 200,000 active; AID 1478, 2009;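 also: plate controls were neutral wells for no effect and buffer without enzyme for full effect; nearly all actives have a fitted effect of over 40% in size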
Target sequence (P25779 123-467 limits assumed): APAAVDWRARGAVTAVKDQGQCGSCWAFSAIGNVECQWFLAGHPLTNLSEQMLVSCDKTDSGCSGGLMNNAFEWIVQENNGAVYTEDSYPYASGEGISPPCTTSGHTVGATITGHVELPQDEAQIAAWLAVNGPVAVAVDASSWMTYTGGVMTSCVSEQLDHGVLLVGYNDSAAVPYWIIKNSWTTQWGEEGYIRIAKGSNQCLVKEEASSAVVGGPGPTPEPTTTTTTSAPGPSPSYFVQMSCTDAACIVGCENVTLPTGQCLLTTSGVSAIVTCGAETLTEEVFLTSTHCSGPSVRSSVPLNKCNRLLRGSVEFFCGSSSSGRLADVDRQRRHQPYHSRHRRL
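Z-FR-AMC hydrolysis (2 uM substrate) by cruzain (1.5 nM) monitored kinetically at ex 360/em 450 nm after 15 min room-temperature compound exposure; 0.01% Triton X-100, pH 5.5, 5 mM DTT.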
Cruzain noTriton: qHTS Assay for Promiscuous and Specific Inhibitors of Cruzain (without detergent); Cruzipain (Trypanosoma cruzi), P25779; purified cruzain, Z-FR-AMC fluorescence, no detergent; Potency, µM, inactives show max response, negative = inhibition, most hits filed as inhibitors; 2.3% of 200,000 active; AID 1476, 2009;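 also: plate controls were enzyme without inhibitor for no effect and buffer without enzyme for full effect; nearly all actives have a fitted effect of over 40% in size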
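Detergent-free condition (0.00005% Triton X-100) in acetate buffer pH 5.5 with DTT. 1.5 nM enzyme and compound were pre-mixed 15 min, then 2 uM Z-FR-AMC substrate added; reaction progress from fluorescence change between first and third reads (60 s).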
* marks the source's active call; other numbers are inactive results; ? = inconclusive; ! = not confirmed by another sample. In the library only some 2.5% were active in any assay of this set; here they are far more common. Calls follow the shape of the dose curve; as a rule, active = well fitted curve in the direction sought with a large enough effect; inconclusive = small, poorly fitted or top-dose-only effect, or another doubt; inactive = no such curve, though single readings can be large; an effect the other way counts as inactive or inconclusive. Potency is read from the fitted curve at half-maximal effect.

SMILES	Cruzain inh Det	Cruzain noTriton
Cc1ccc(N(CC(=O)NCCc2ccccc2)S(=O)(=O)N(C)C)cc1	0%	-10%
CCOC(=O)c1c(NC(=S)Nc2cccc(C)c2)sc2c1CC(C)(C)SC2	-9%	20µM*
COc1ccccc1Cn1c(=O)c2ccccc2n2c(SCc3csc(C)n3)nnc12	-3%	3%
CCC(CC)c1nnc(NC(=O)c2ccc(S(=O)(=O)N3CCc4ccccc4C3)cc2)s1	-4%	?
COc1ccc(CNC(=O)c2ccc3c(c2)N(Cc2c(F)cccc2Cl)C(=O)CS3)cc1	2%	3%
Cc1cccc2sc(N(Cc3cccnc3)C(=O)c3cccs3)nc12	-5%	7%
O=C(Nc1nc(-c2ccc3c(c2)OCO3)cs1)C1COc2ccccc2O1 (configuration not stated)	-8%	?
COc1cc2c(cc1NC(=O)COc1ccc3ccccc3c1)oc1ccccc12	-6%	10µM*
CC(C)(C)NC(=O)[C@@H]1C[C@H]2CCCC[C@@H]2CN1C[C@H](O)[C@H](Cc1ccccc1)NC(=O)[C@@H](CC(N)=O)NC(=O)c1ccc2ccccc2n1	-2%	29%
Cc1cccc(NC(=O)CSc2nccn2Cc2ccc(F)cc2)c1C	-2%	10%
COc1ccc(CN=CC2=C(O)CNC2=O)cc1	8%	-2%
CC(=O)N1c2ccc(S(=O)(=O)NCc3ccc(Cl)cc3)cc2CC1C (configuration not stated)	-4%	5%
Cc1cccc(OCc2cc(=O)n3c(-c4ccccc4)csc3n2)c1C	-3%	-5%
COCCN(CCOC)S(=O)(=O)c1ccc(C(=O)Nc2nc(C)c(C(C)=O)s2)cc1	-9%	21%
C=C1CCC[C@]2(C)C[C@H]3OC(=O)[C@H](CNCCc4ccccc4OC)C3CC12 (some centres not stated)	7%	-29%
CCc1c(O)c2c(c(O)c1C(C)=O)C(=O)c1c(cc(O)c(C(=O)O)c1C(=O)O)C2=O	-6%	-6%
COc1ccc(C(=O)Nc2ccc(N3CCCC3)cc2)cc1	?	10µM*
O=C(COC(=O)c1ccc(-c2ccc([N+](=O)[O-])cc2)o1)NC(=O)NC12CC3CC(CC(C3)C1)C2	-5%	25µM*
CCCCCCC(=O)Nc1nc(C)c(-c2csc(Nc3ccc(Cl)cc3)n2)s1	5%	?
Cc1cc(O)ccc1Nc1nc2ccccc2nc1Nc1ccc(O)cc1C	-18%	10µM*
O=C(CN1C(=O)C2CCCN2c2ncc(Cl)cc21)NCc1ccc2c(c1)OCO2 (configuration not stated)	3%	25µM*
O=C1c2[nH]nc(-c3ccc(Br)cc3)c2C(c2cccc(O)c2)N1c1ccc(Cl)cc1 (configuration not stated)	-5%	?
COc1ccc(-c2cn3nc(N4CCCC(C(=O)NCc5ccc(Cl)cc5)C4)sc3n2)cc1 (configuration not stated)	14µM*	-2%
O=Cc1ccc(CO)o1	2%	2%
Cc1cc(-c2csc(NC(=O)c3ccc(C#N)cc3)n2)c(C)n1Cc1ccccc1	-1%	10µM*
SMILES	Cruzain inh Det	Cruzain noTriton
CCOC(=O)c1cnn(-c2nc(SC)nc3sc4c(c23)CCC4)c1N	1%	7.9µM*
CCN(CC)S(=O)(=O)c1ccc(Cl)c(NC(=O)COC(=O)c2c(C)noc2C)c1	0%	3%
CCc1cccc(NC(=O)CCc2c(C)nc3c(c2C)c(=O)n(C)c(=O)n3C)c1	2%	5%
COc1ccc(S(=O)(=O)N(CC(=O)Nc2cc(C)cc(C)c2)c2ccc(Cl)cc2)cc1	-2%	-25%
O=C(Nc1ccc([N+](=O)[O-])cc1Cl)c1cc(Cl)ccc1O	5.6µM*!	13%
Cc1c(NC(=O)c2ccc(Cl)cc2)cc(C(C)C)c(O)c1S(=O)(=O)c1ccc(Cl)cc1	0%	32µM*
O=C(COc1cc(=O)n2c(n1)SCCC2)c1ccccc1	5%	-1%
C[C@H]1CN(CCO)CCN1c1ccccc1	2%	?
COc1ccccc1CNc1ccnc(-c2ccc(N(C)C)cc2)n1	-3%	-13%
Nc1nc(C(=O)O)c(N=Nc2ccccc2)c(=O)[nH]1	3%	-9%
COc1ccc(C(CC(=O)Nc2ccc(OC)c(OC)c2)N2Cc3ccccc3C2=O)cc1 (configuration not stated)	0%	-2%
CCc1cccc(CC)c1NC(=O)c1ccc2c(c1)CCN2S(=O)(=O)c1ccccc1	-2%	-3%
COc1ccc(-c2nc3c(C#N)c[nH]n3c2NC2CCCC2)cc1	0%	-18%
Cc1ccccc1-c1nc(-c2ccc(NC(=O)c3ccc4c(c3)OCO4)cc2)no1	-1%	7.9µM*
O=C(CCC(=O)c1ccc(F)cc1)Nc1ccccc1Cl	-3%	-10%
NC(N)=NC(N)=Nc1ccc(C(=O)O)cc1	2%	4%
Cc1ccccc1NC(=O)COC(=O)c1ccc(CSc2ccc(Cl)cc2)cc1	3%	10µM*
O=C(Nc1nnc(SCc2cccc3ccccc23)s1)C1COc2ccccc2O1 (configuration not stated)	-3%	25µM*
COc1ccccc1CNc1ncnc2c1c(-c1ccccc1)cn2-c1ccc(Br)cc1	-1%	7.9µM*
CCc1ccc(-c2nc(SCC(=O)NCC3CCCO3)c(-c3ccc(F)cc3)[nH]2)cc1 (configuration not stated)	-5%	8%
COc1ccc(OC)c(CNC(=O)c2cc(S(=O)(=O)N3CCC(C)CC3)cn2C)c1	-5%	?
COc1ccc(C(=O)Nc2cc(C(C)C)c(O)c(S(=O)(=O)c3ccc(OC)cc3)c2C)cc1	-1%	25µM*
Cc1ccc(Oc2nc3ccccn3c(=O)c2/C=C(\C#N)c2nc3ccccc3s2)c(C)c1	-5%	5%
Cc1nc(S/C(=C/c2ccc(-c3ccc(Cl)cc3)o2)C(=O)O)n[nH]1	-2%	13µM*
COc1cccc(/C=N/NC(=O)c2cc3cc([N+](=O)[O-])ccc3s2)c1O	3.5µM*	10µM*
O=C(COC(=O)CNC(=O)c1ccccc1Cl)Nc1ncc(C(F)(F)F)cc1Cl	1.6µM*	1.3µM*
NC(=[SH+])N=N/C=C1/C=CC=CN1.O=S(=O)(O)O.[Fe]	-2%	3%

Compound activity (PubChem)
